ATXN2 expr inh: ATXN2 expression inhibition; Potency, µM (doses to about 57 µM), hits mostly inhibitors; hit rate 0.72% among 360,000; HEK-293 ATXN2-luciferase reporter, luminescence, 24 h; AID 1745845; also: nearly all actives have a fitted effect of over 55% in size
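qHTS (up to 57 uM final) was run with 24 h compound exposure of reporter cells at 37 °C. Each well was multiplexed: SteadyGlo luminescence measured ATXN2-luciferase expression after a fluorogenic Gly-Phe-AFC viability readout (25 uM final).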
S2 tox: cell viability loss in ATXN counter-screen | S2 cells (HEK-293 line with an ATXN2-luciferase reporter) viability, CellTiter-Fluor protease fluorescence, 24 h | Potency, µM (series often up to 56.7 µM), hits mostly cytotoxic | hit rate 0.49% among 400,000 | AID 651635; also: nearly all actives have a fitted effect of over 40% in size
HT1080 IDH1KD tx: toxicity to HT-1080 IDH1 knockdown cells (counter line); hit rate 2% among 360,000; Potency, µM (titrated, usually from 46.1 µM), most hits filed as cytotoxic; HT-1080 IDH1 knockdown viability, ATP luminescence, 48 h; AID 686971
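IDH1KD HT-1080 cells, 750/well, RPMI + 5% FBS; compound pinned after 2 h settling; 48 h, 37 °C; CellTiter-Glo luminescence; % activity normalised to DMSO and no-cell wells; curves fitted, classed by r2 and efficacy.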
HT1080-NT tox: kills 2HG-producing HT-1080-NT fibrosarcoma cells; Potency, µM (titrated, usually from 46.1 µM), usual class: cytotoxic; HT-1080-NT fibrosarcoma viability, CellTiter-Glo ATP luminescence, 48 h; AID 686970; hit rate 1.6% among 360,000;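 also: NT is the 2HG producing partner of a matched IDH1 knockdown line; nearly all actives have a fitted effect of over 55% in size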
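Luminescent CellTiter-Glo readout after 48 hours of compound exposure at 37 degrees C defined viability of HT-1080-NT cells. Activity was normalized to DMSO wells and cell-free media wells; concentration-response curves were fitted and assigned curve classes.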
KB-V1 cytotox: KB-V1 MDR subline cytotoxicity | KB-V1 MDR cells viability, CellTiter-Glo, 72 h | Potency, µM (doses to about 46.1 µM), usual class: cytotoxic | hit rate 3.4% among 400,000; also: nearly all actives have a fitted effect of over 60% in size
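Cells of the MDR subline KB-V1 are plated, dosed with compound at multiple concentrations, and incubated 72 h at 37 degrees C; CellTiter-Glo is then added and luminescence read after 10 min.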
KB-3-1 cytotox: kills parental KB-3-1 adenocarcinoma cells; KB-3-1 viability, CellTiter-Glo ATP luminescence, 72 h; Potency, µM (doses to about 46.1 µM), actives largely listed as cytotoxic; hit rate 1.4% among 400,000; also: nearly all actives have a fitted effect of over 60% in size
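Cells are dispensed, compounds pinned in, plates held at 37 °C for 72 h, then CellTiter-Glo is added and luminescence read after 10 minutes. Cell line: parental KB-3-1 in phenol-red-free DMEM, 10% FBS.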
A number is an active result; n = inactive; u = inconclusive; x = no result given; [ ] = dose if it differs, or a comment. Shown are actives, neighbours in structure and some others; about 6.2% of the full set was active somewhere. Calls follow the shape of the dose curve; as a rule, active = well fitted curve in the direction sought with a large enough effect; inconclusive = small, poorly fitted or top-dose-only effect, or another doubt; inactive = no such curve, though single readings can be large; an effect the other way counts as inactive or inconclusive.

SMILES	ATXN2 expr inh	S2 tox	HT1080 IDH1KD tx	HT1080-NT tox	KB-V1 cytotox	KB-3-1 cytotox
Cn1c(-c2ccc3c(c2)OCO3)cc(=O)c2ccccc21	n	n	n	n	n	n
c1ccc2c(c1)OCC(c1csc3ncnc(N4CCCC4)c13)O2 (configuration not stated)	n	n	n	n	13µM	u
CC(=O)NC(Cc1ccc(O)cc1)C(=O)NCC(N)C(=O)c1ccccc1 (configuration not stated)	x	x	n	n	x	x
Oc1ccc(NC(=S)N=Nc2c(O)[nH]c3ccc(Br)cc23)cc1	u	u	21µM	u	u	n
COc1ccc2c(c1)-c1nc(-n3ncc(C(=O)N(C)C(C)c4ccon4)c3C3CC3)ncc1CC2 (configuration not stated)	x	n	x	x	x	x
COc1ccc(-c2[nH][nH]c(=O)c2NC(=O)c2ccccc2Br)cc1	n	n	n	n	n	n
COC(=O)C[C@@H]1CC[C@H](NC(=O)c2ccccc2)[C@@H](CO)O1	x	x	n	n	n	n
Cc1cccc(Oc2ccc(N)cc2)c1	n	n	n	n	n	n
CCOC(=O)N1CCC(c2cc(=O)n3[nH]c(C)c(-c4ccc(F)cc4)c3n2)CC1	32µM	n	u	n	n	u
Cc1occc(=O)c1OC(=O)Nc1ccc(Cl)c(Cl)c1	n	u	u	23.1µM	u	u
CC(C)C(=O)NC(=S)Nc1ccc(S(=O)(=O)N2CCCC2)cc1	n	n	n	n	14.6µM	n
COc1ccc(C(=O)CN2C(=O)C(C)(C)Oc3ccc(C(=O)N4CCCCCC4)cc32)cc1	n	n	n	n	18µM	n
CC12CCC(C(=O)Nc3ccccc3Cl)(C(Br)C1=O)C2(C)C (configuration not stated)	n	n	n	n	13µM	n
CCN(CC(=O)Nc1ccc2c(c1)OCCO2)C(=O)/C=C/c1ccc([N+](=O)[O-])cc1	n	u	n	n	21µM	n
COc1ccccc1CCC(=O)Nc1nccs1	n	n	n	n	n	n
Cc1ccc(NC(=O)c2ccc(OCC3CCCO3)cc2)cc1 (configuration not stated)	n	n	n	n	20.6µM	n
CC(C)c1ccc(/C=C/C(=O)Nc2ccc(CN3CCOCC3)cc2)cc1	u	u	u	u	16µM	u
Cn1c(N2CCN(C(=O)Nc3ccc(F)cc3)CC2)nc2ccccc21	n	n	n	n	18µM	n
O=C(Nc1cccnc1)c1ccc(-c2ccccc2)cc1	x	n	n	n	n	n
Cc1[nH]n(-c2ccc([N+](=O)[O-])cc2)c(=O)c1C=NCCc1c(C)[nH]c2ccccc12	u	n	n	n	16.4µM	n
CCCc1nnc(NC(=O)c2cccc(OC)c2)s1	n	n	n	n	18µM	n
Cc1ccc2nc(-c3ccncc3)c(Nc3ccc(C(C)C)cc3)n2c1	n	u	x	x	n	n
CCC(C)N(CC(=O)Nc1cccc(C)c1C)C(=O)CCl (configuration not stated)	3µM	x	1µM	1.6µM	u	u
Cc1cc(C(=O)COC(=O)c2ccc[nH]c2=O)c(C)n1C1CC1	n	u	n	n	n	n
CNCc1c(OCc2ccccc2)ccc2ccccc12	n	n	u	n	n	n
SMILES	ATXN2 expr inh	S2 tox	HT1080 IDH1KD tx	HT1080-NT tox	KB-V1 cytotox	KB-3-1 cytotox
O=C(CSc1nnc(-c2ccccc2)o1)Nc1ccccc1F	u	n	u	n	u	n
CC1C(=O)N(Cc2cn(CCC3OCCCO3)nn2)CCS(=O)(=O)N1Cc1ccc(-c2ccc(Cl)cc2)cc1 (configuration not stated)	18µM	28µM	u	u	u	u
O=C1CC(=Nc2ccccc2)NN1c1ccccc1	n	u	u	18µM	n	u
O=C(C[n+]1cccc2cc(Cl)ccc21)c1ccc2c(c1)CCCC2	x	x	x	x	n	n
Cc1ccc(S(=O)(=O)N(C)CCCN(C)c2nc(-c3cccs3)nc3ccccc23)cc1	x	x	n	n	x	x
Cc1ccc(OCCNC(=O)c2cccc(S(=O)(=O)NCc3ccccc3)c2)cc1	n	n	7.31µM	u	8.2µM	4.61µM
CCCCNS(=O)(=O)c1ccc(NC(=O)c2c(-c3ccccc3Cl)noc2C)cc1	n	n	u	u	21µM	n
O=C1CC2CC1C(C(=O)O)C2C(=O)O (configuration not stated)	n	n	u	n	n	n
COc1ccc(N(Cc2cccs2)C(=O)c2ccccc2C)cc1	x	x	x	x	u	n
N#Cc1ccccc1NC(=O)C1SC(=Nc2ccccc2)C(C(=O)Nc2ccc(Cl)cc2)=C1N (configuration not stated)	u	n	n	n	6.51µM	5.17µM
COc1cccc(-n2cc(C(=O)OCc3ccc(Cl)cc3)c3ccccc3c2=O)c1	x	x	x	x	n	n
CCC(C)(C)NC(=O)C(c1ccc(C)cc1)N(Cc1cccnc1)C(=O)c1csnn1 (configuration not stated)	n	n	n	n	n	n
COc1ccc(/C=C(/NC(=O)c2ccccc2)c2nc3ccc(Cl)cc3[nH]2)cc1OC	n	u	n	n	12µM	u
O=C(CC1Nc2ccccc2NC1=O)NC1CCCCC1 (configuration not stated)	n	n	n	n	u	n
COc1cc(NC(=O)CCN2CCN(Cc3ccccc3)CC2)cc(OC)c1	n	n	n	n	n	n
CCCCCCCCCCCCCCCCn1cc[n+](CC(C)=O)c1	u	30µM	n	u	n	8.2µM
O=C(CSc1nc(-c2ccco2)nc2cc(=O)[nH]n12)Nc1ccc(F)cc1	n	n	x	x	n	n
CCOC(=O)/C(=C\c1ccccc1)C(=O)c1cc(C(C)=O)c(Nc2ccccc2)s1	11µM	20µM	6.3µM	n	u	n
CCc1ccc(-c2nc(CSCC(=O)NCCCN3CCCC3=O)c(C)o2)cc1	n	n	n	n	16µM	n
NC(=O)c1cccc2[nH]c(-c3ccc([C@H]4CCCN4)cc3F)nc12	n	x	x	x	x	x
CCCCC(=O)OCC(=O)C1(O)Cc2c(O)c3c(c(O)c2C(OC2CC(NC(=O)C(F)(F)F)C(O)C(C)O2)C1)C(=O)c1c(OC)cccc1C3=O (configuration not stated)	2.5µM	3.5µM	8.2µM	23µM	n	u
O=C1Nc2ccc(Br)cc2C1Cc1ccccc1F (configuration not stated)	n	n	n	n	n	n
COc1ccccc1NC(=O)Cc1csc(NC(=S)Nc2ccc(C)cc2)n1	n	n	7.08µM	6.31µM	10.3µM	u
CC1CCc2nc(NC(=O)Nc3ccc4c(c3)OCO4)sc2C1 (configuration not stated)	n	n	u	n	n	13µM
Cc1ccc(CN2CCOc3ccc(C(C)(O)COc4ccccc4)cc3C2)o1 (configuration not stated)	x	n	x	x	x	x
SMILES	ATXN2 expr inh	S2 tox	HT1080 IDH1KD tx	HT1080-NT tox	KB-V1 cytotox	KB-3-1 cytotox
COc1ccccc1Oc1ccc(N/C=C/C(=O)c2ccco2)cc1	n[11.3 µM]	x	n	n	n	n
CN(C)S(=O)(=O)c1cccc(C(=O)Nc2ccccc2Cl)c1	n	n	n	n	16µM	n
CC1CCC(NC(=O)CCS(=O)(=O)c2ccc3c(c2)oc(=O)n3C)CC1 (configuration not stated)	n	n	n	n	n	n
COC(=O)c1ccccc1-c1cc(C)cc2c1OC(CNC(=O)C1CCCO1)C2 (configuration not stated)	x	n	x	x	x	x
O=S(=O)(c1ccc2c(Cl)cccc2c1)N1CCN(c2nc(-c3cccs3)nc3ccccc23)CC1	x	x	n	n	x	x
Cc1cccc(C(=O)NCc2nc(-c3ccccc3NC(=O)C3CCCO3)oc2C)c1 (configuration not stated)	x	n	x	x	x	x

Assay outcomes (PubChem)
